The source made the active and inactive calls. The calls were made as follows: active = hit-call score of the fitted dose curve at least 0.9, where 1 is the maximum; inactive = score below 0.9.
What was measured:
Settings in all cases: mRNA level, 48 h; actives raise or lower the signal
[1] = read-out: Forkhead box O1 (FOXO1), FOXO1 (gene 2308); experiment: LTEA_HepaRG_FOXO1: Life Technologies and Expression Analysis (LTEA) Assay for Forkhead box O1 (FOXO1) using HepaRG (AID 2283456)
Summary of the method: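 Differentiated human HepaRG cells in serum-free induction medium were exposed in duplicate for 48 h to eight half-log concentrations (top 100 uM, 0.5% DMSO). FOXO1 mRNA was measured by TaqMan qRT-PCR, normalised to ACTB, GAPDH and POLR2A, and fitted bidirectionally against DMSO.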

[2] = read-out: growth arrest and DNA damage 45 (GADD45A), GADD45A (gene 1647); experiment: LTEA_HepaRG_GADD45A: Life Technologies and Expression Analysis (LTEA) Assay for growth arrest and DNA damage 45 (GADD45A) using HepaRG (AID 2283458)
Summary of the method: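 Cells plated and cultured 48 h, switched to serum-free induction medium, then dosed for 48 h (100 uM top, half-log dilutions, 0.5% DMSO). RNA was isolated and transcript measured by Fluidigm qRT-PCR.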

[3] = read-out: Forkhead box O3 (FOXO3), FOXO3 (gene 2309); experiment: LTEA_HepaRG_FOXO3: Life Technologies and Expression Analysis (LTEA) Assay for Forkhead box O3 (FOXO3) using HepaRG (AID 2283459)
Summary of the method: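 Differentiated human HepaRG cells in serum-free induction medium were exposed in duplicate for 48 h to eight half-log concentrations up to 100 uM in 0.5% DMSO. FOXO3 mRNA was quantified by qRT-PCR, normalized to ACTB, GAPDH and POLR2A, with bidirectional fitting versus DMSO.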

[4] = read-out: ABC Transporter (ABCB1), ABCB1 (gene 5243); experiment: LTEA_HepaRG_ABCB1: Life Technologies and Expression Analysis (LTEA) Assay for ABC Transporter (ABCB1) using HepaRG (AID 2283460)
Summary of the method: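 Differentiated human HepaRG cells, plated 48 h then switched to serum-free induction medium, were exposed in duplicate to eight half-log concentrations up to 100 uM in 0.5% DMSO for 48 h. ABCB1 mRNA was measured by TaqMan qRT-PCR, normalized to ACTB/GAPDH/POLR2A.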

[5] = read-out: growth arrest and DNA damage 45 (GADD45B), GADD45B (gene 4616); experiment: LTEA_HepaRG_GADD45B: Life Technologies and Expression Analysis (LTEA) Assay for growth arrest and DNA damage 45 (GADD45B) using HepaRG (AID 2283461)
Summary of the method: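 Differentiated HepaRG cells, plated 48 h then switched to serum-free induction medium, were exposed 48 h in duplicate to eight half-log concentrations from 100 uM in 0.5% DMSO; mRNA quantified by qRT-PCR, normalized to ACTB/GAPDH/POLR2A, bidirectional fit versus DMSO.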

[6] = read-out: ABC Transporter (ABCC3), ABCC3 (gene 8714); experiment: LTEA_HepaRG_ABCC3: Life Technologies and Expression Analysis (LTEA) Assay for ABC Transporter (ABCC3) using HepaRG (AID 2283462)
Summary of the method: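 HepaRG cells in serum-free induction medium were exposed for 48 h in duplicate to 8-point half-log concentrations topping at 100 uM in 0.5% DMSO. ABCC3 mRNA was measured by qRT-PCR normalized to ACTB, GAPDH and POLR2A, with bidirectional fitting versus DMSO.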

[7] = read-out: ABC Transporter (ABCB11), ABCB11 (gene 8647); experiment: LTEA_HepaRG_ABCB11: Life Technologies and Expression Analysis (LTEA) Assay for ABC Transporter (ABCB11) using HepaRG (AID 2283463)
Summary of the method: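 Differentiated human HepaRG cells were exposed for 48 h in serum-free induction medium to eight half-log concentrations up to 100 uM in 0.5% DMSO. ABCB11 mRNA was quantified by qRT-PCR, normalized to ACTB, GAPDH and POLR2A, and fitted bidirectionally versus DMSO.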

[8] = read-out: ABC Transporter (ABCC2), ABCC2 (gene 1244); experiment: LTEA_HepaRG_ABCC2: Life Technologies and Expression Analysis (LTEA) Assay for ABC Transporter (ABCC2) using HepaRG (AID 2283464)
Summary of the method: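 HepaRG cells were plated 48 h, switched to serum-free induction medium, then exposed in duplicate for 48 h to 8 concentrations (top 100 uM, half-log steps, 0.5% DMSO). ABCC2 mRNA was measured by qRT-PCR normalized to ACTB/GAPDH/POLR2A; bidirectional fitting versus DMSO.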

[9] = read-out: Broad substrate specificity ATP-binding cassette transporter ABCG2 (Homo sapiens) (UniProt Q9UNQ0); experiment: LTEA_HepaRG_ABCG2: Life Technologies and Expression Analysis (LTEA) Assay for ABC Transporter (ABCG2) using HepaRG (AID 2283465)
Summary of the method: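 Differentiated HepaRG cells in serum-free induction medium were exposed for 48 h, in duplicate, to eight half-log concentrations up to 100 uM in 0.5% DMSO. ABCG2 mRNA was measured by TaqMan qRT-PCR, normalized to ACTB, GAPDH and POLR2A, and fitted bidirectionally versus DMSO.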

[10] = read-out: ATP-citrate lyase (ACLY), ACLY (gene 47); experiment: LTEA_HepaRG_ACLY: Life Technologies and Expression Analysis (LTEA) Assay for ATP-citrate lyase (ACLY) using HepaRG (AID 2283466)
Summary of the method: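 Differentiated human HepaRG cells in serum-free induction medium exposed 48 h, in duplicate, to eight half-log concentrations from 100 uM top in 0.5% DMSO; ACLY mRNA measured by qRT-PCR, normalized to ACTB, GAPDH, POLR2A, fitted bidirectionally versus DMSO.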

[11] = read-out: Peroxisomal acyl-coenzyme A oxidase 1 (ACOX1) gene, ACOX1 (gene 51); experiment: LTEA_HepaRG_ACOX1: Life Technologies and Expression Analysis (LTEA) Assay for Peroxisomal acyl-coenzyme A oxidase 1 (ACOX1) gene using HepaRG (AID 2283467)
Summary of the method: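 Differentiated human HepaRG cells were exposed in duplicate for 48 h in serum-free induction medium to eight half-log concentrations up to 100 uM in 0.5% DMSO. ACOX1 mRNA was then quantified by TaqMan qRT-PCR, normalized to ACTB, GAPDH and POLR2A.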

[12] = read-out: Alkaline Phosphatase, Placental (ALPP) gene, ALPP (gene 250); experiment: LTEA_HepaRG_ALPP: Life Technologies and Expression Analysis (LTEA) Assay for Alkaline Phosphatase, Placental (ALPP) gene using HepaRG (AID 2283468)
Summary of the method: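 Differentiated human HepaRG cells were plated and cultured 48 h, then exposed in duplicate for 48 h in serum-free induction medium to eight half-log concentrations from 100 uM in 0.5% DMSO. ALPP mRNA was measured by TaqMan qRT-PCR, normalized to ACTB, GAPDH, POLR2A.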

[13] = read-out: Bcl-2 (BAD) gene, BAD (gene 572); experiment: LTEA_HepaRG_BAD: Life Technologies and Expression Analysis (LTEA) Assay for Bcl-2 (BAD) gene using HepaRG (AID 2283469)
Summary of the method: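 Differentiated human HepaRG cells in serum-free induction medium were exposed in duplicate for 48 h to eight concentrations (top 100 uM, half-log steps, 0.5% DMSO). BAD mRNA was quantified by qRT-PCR normalised to ACTB, GAPDH and POLR2A, with bidirectional fitting versus DMSO.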

[14] = read-out: Bcl-2 (BAX) gene, BAX (gene 581); experiment: LTEA_HepaRG_BAX: Life Technologies and Expression Analysis (LTEA) Assay for Bcl-2 (BAX) gene using HepaRG (AID 2283470)
Summary of the method: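 HepaRG (human liver), 48 h exposure, duplicate wells. 8-pt curve, half-log from 100 uM, 0.5% DMSO. BAX transcript by TaqMan qRT-PCR; ACTB/GAPDH/POLR2A normalization; gain or loss vs DMSO baseline.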

[15] = read-out: adenosine kinase (ADK) gene, ADK (gene 132); experiment: LTEA_HepaRG_ADK: Life Technologies and Expression Analysis (LTEA) Assay for adenosine kinase (ADK) gene using HepaRG (AID 2283471)
Summary of the method: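 Following 48 h exposure of HepaRG cells in 0.5% DMSO (top concentration 100 uM, duplicate wells), ADK mRNA induction or suppression was measured by qRT-PCR, normalised to ACTB/GAPDH/POLR2A, and fitted bidirectionally relative to vehicle.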

[16] = read-out: Alpha-fetoprotein (AFP) gene, AFP (gene 174); experiment: LTEA_HepaRG_AFP: Life Technologies and Expression Analysis (LTEA) Assay for Alpha-fetoprotein (AFP) gene using HepaRG (AID 2283472)
Summary of the method: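 HepaRG, single lot; 48 h post-plating -> serum-free induction medium; cpd 8-pt, 100 uM top, half-log, 0.5% DMSO, duplicate, 48 h. RNA -> qRT-PCR AFP, norm ACTB/GAPDH/POLR2A. Bidirectional fit vs DMSO.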

BCL2L11 (gene 10018) = experiment: LTEA_HepaRG_BCL2L11: Life Technologies and Expression Analysis (LTEA) Assay for Bcl-2 (BCL2L11) gene using HepaRG (AID 2283473)
Summary of the method: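 Differentiated human HepaRG cells in serum-free induction medium were exposed in duplicate for 48 h to eight concentrations (top 100 uM, half-log steps, 0.5% DMSO). BCL2L11 mRNA was quantified by TaqMan qRT-PCR, normalized to ACTB/GAPDH/POLR2A, bidirectional fit versus DMSO.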

[17] = read-out: Apolipoprotein A-V (APOA5) gene, APOA5 (gene 116519); experiment: LTEA_HepaRG_APOA5: Life Technologies and Expression Analysis (LTEA) Assay for Apolipoprotein A-V (APOA5) gene using HepaRG (AID 2283474)
Summary of the method: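 Differentiated human HepaRG cells were exposed in duplicate for 48 h to eight half-log concentrations from 100 uM in 0.5% DMSO. APOA5 mRNA was quantified by TaqMan qRT-PCR, normalized to ACTB, GAPDH and POLR2A, and fitted bidirectionally against DMSO.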

[18] = read-out: Apoptosis regulator Bcl-2 (Homo sapiens) (UniProt P10415); experiment: LTEA_HepaRG_BCL2: Life Technologies and Expression Analysis (LTEA) Assay for Bcl-2 gene using HepaRG (AID 2283475)
Summary of the method: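 HepaRG, plated 48 h then switched to serum-free induction medium; dosed 48 h, 8 conc. (max 100 uM, half-log steps), duplicate, 0.5% DMSO. Lysis in RLT, RNA isolated, TaqMan qRT-PCR for BCL2; ACTB/GAPDH/POLR2A normalisation; bidirectional fit vs DMSO.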

Measured: AC50

Apoptosis regulator Bcl-2 (Homo sapiens), sequence (P10415 whole entry, looked up): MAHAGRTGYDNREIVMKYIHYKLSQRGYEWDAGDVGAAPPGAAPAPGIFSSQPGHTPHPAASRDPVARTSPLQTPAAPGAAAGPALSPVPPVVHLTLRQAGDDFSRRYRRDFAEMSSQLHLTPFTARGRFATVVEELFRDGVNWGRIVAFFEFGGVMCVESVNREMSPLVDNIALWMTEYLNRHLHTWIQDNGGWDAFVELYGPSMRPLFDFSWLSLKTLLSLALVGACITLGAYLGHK
Broad substrate specificity ATP-binding cassette transporter ABCG2 (Homo sapiens), sequence (Q9UNQ0 whole entry, looked up): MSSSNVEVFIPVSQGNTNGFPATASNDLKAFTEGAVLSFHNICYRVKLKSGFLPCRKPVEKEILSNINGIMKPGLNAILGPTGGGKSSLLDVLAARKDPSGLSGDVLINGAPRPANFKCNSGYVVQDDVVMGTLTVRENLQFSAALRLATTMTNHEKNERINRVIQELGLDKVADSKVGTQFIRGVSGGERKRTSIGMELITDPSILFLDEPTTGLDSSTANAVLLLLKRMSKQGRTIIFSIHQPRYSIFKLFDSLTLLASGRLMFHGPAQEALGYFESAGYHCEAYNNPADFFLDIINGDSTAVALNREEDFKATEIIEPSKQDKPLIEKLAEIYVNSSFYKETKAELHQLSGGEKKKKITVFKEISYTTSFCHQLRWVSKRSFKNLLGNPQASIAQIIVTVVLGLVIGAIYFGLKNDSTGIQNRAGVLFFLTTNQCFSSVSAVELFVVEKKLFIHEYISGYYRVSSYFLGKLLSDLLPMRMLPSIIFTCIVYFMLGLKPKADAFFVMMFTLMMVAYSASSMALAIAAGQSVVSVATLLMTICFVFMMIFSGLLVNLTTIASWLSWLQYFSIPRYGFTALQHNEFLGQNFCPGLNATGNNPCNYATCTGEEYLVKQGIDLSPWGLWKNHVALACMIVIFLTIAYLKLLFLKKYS

CC(C)C1(C)N=C(c2nc3ccccc3cc2C(=O)O)NC1=O (configuration not stated)
inactive: all assays above

CNC(=S)S
inactive: all assays above

CNC(=O)ON=CC(C)(C)SC
inactive: all assays above

CCOc1cc(Oc2ccc(C(F)(F)F)cc2Cl)ccc1[N+](=O)[O-]
active: [7] 19.1 µM | [9] 9.39 µM | [11] 50 µM | [12] 40.3 µM | [16] 39.1 µM | [17] 30.8 µM | [18] 33.5 µM
inactive: all other assays above

CN(C)C(=S)SSC(=S)N(C)C
inactive: all assays above

Fc1ccc(Oc2ccnc3cc(Cl)cc(Cl)c23)cc1
active: [7] 89.8 µM | [9] 50 µM | [12] 50 µM | [16] 89 µM
inactive: all other assays above

CCCCOC(=O)c1ccccc1C(=O)OCCCC
inactive: all assays above

COP(=S)(OC)Oc1nc(Cl)c(Cl)cc1Cl
active: [7] 86.7 µM
inactive: all other assays above
